High-throughput results (PubChem BioAssay)
A selection: hits, their analogues and other compounds. The true share with any hit is near 5.9%.
rCAG binder: r(CAG) repeat RNA binding; AID 651821; actives 1.3% (n = 370,000); inhibition, % at 3 µM; TO-PRO-1 dye displacement fluorescence;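 active means inhibition above the plate cutoff, the mean of all test compounds on that plate plus 3 SD, cut at about 35% in these data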;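 further: 0% = DMSO alone and 100% = 100 µM mitoxantrone as full dye displacement; higher means more dye released from RNA so lower well fluorescence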
ALR inh: blocks human ALR sulfhydryl oxidase activity | inhibition, % (concentration not given with the values) | purified ALR, DTT oxidation, H2O2 HRP-luminol luminescence | AID 485317 | P55789 | actives 3.8% (n = 290,000);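 active means mean replicate inhibition above about 79%, with every replicate also reaching it, limit read from the data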
Rtt109 HAT inh: C. albicans Rtt109 histone acetyltransferase inhibition; purified Rtt109/Vps75, ThioGlo CoA-SH fluorescence, 4 h; inhibition, % at 34.9 µM; actives 0.16% (n = 330,000);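 active means inhibition of at least 50% in every replicate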
PRMT1 FP inh: inhibitors of human PRMT1. Q99873. recombinant PRMT1, activity-based probe fluorescence polarization. inhibition, % at 2.79 µM. actives 1.3% (n = 370,000). AID 652257;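 active means inhibition above about 21% made by adding two undisclosed values, limit read from the data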
LANA-H2B inh: blocks KSHV LANA binding to histone H2A/H2B; actives 0.6% (n = 320,000); inhibition, % (concentration not given with the values); cell-free LANA-H2A/H2B peptide, fluorescence polarization; in the data active means inhibition mostly above about 10%, no sharp cut-off; inactive means mostly below about 6.7%
ABHD5 PLIN5 PPI: inhibitors of human ABHD5-perilipin-5 interaction; inhibition, % at 4 µM; Split G. princeps luciferase complementation, luminescence, 4 h; AID 602281; actives 0.78% (n = 360,000);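 active means inhibition above the mean inhibition across every tested compound plus 3 SD, cut at about 22% in these data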;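 further: 0% = DMSO only wells and the 100% control is not disclosed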
Target sequence (Q00G26 whole entry, looked up): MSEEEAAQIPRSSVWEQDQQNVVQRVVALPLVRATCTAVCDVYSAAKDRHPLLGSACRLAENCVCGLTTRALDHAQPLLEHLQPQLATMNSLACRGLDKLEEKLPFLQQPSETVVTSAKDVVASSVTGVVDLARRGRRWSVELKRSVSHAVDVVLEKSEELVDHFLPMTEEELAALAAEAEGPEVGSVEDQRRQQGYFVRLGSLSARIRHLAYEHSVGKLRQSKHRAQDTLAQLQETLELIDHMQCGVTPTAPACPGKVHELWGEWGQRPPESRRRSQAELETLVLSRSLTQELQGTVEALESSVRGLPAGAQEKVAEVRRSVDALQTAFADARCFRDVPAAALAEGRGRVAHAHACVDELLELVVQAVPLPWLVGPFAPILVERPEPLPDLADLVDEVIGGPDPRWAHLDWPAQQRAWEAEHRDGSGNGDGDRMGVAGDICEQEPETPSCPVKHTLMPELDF
Target sequence (Q8WTS1 whole entry, looked up): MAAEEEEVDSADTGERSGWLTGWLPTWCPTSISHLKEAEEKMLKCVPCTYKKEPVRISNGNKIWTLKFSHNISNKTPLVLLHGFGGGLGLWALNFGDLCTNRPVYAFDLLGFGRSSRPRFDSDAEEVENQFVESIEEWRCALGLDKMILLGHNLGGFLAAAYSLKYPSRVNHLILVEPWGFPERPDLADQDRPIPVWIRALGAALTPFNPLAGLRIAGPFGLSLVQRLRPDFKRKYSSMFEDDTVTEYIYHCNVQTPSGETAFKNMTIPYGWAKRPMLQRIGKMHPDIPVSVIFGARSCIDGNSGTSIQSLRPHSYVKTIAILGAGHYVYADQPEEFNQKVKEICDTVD
* = called active by the depositor; . = no result given; + = active, no number; ! = a repeat was not active.

SMILES	rCAG binder	ALR inh	Rtt109 HAT inh	PRMT1 FP inh	LANA-H2B inh	ABHD5 PLIN5 PPI
CCOc1ccc(-c2nc(CSCC(=O)NC3CCCc4ccccc43)c(C)o2)cc1 (stereo not given)	0.9	95.8*	-4.3	4.1	-3.1	-6.2
CN(C)c1ncnc2c1ncn2[C@H]1CN(Cc2ccc(Cl)cc2)C[C@@H](CO)O1	0.0	.	.	2.7	.	5.4
CCOC(=O)/C(=C/C=C1\Sc2cc(OCC)c(OCC)cc2N1CC)C(C)=O	-82.1	91.6*	-5.1	-31.9	-21.8	6.5
COc1cccc(C(=O)NCc2ccc3c(c2)cc(C)n3C)c1	1.4	-9.5	-4.1	-1.2	-4.6	11.4
O=C(O)c1nn(CCOc2ccc(Br)cc2)c(=O)c2ccccc12	2.4	-1.4	4.9	-3.7	13.2*	2.8
Cc1ccc(N(CC(=O)O)C2SC(=O)NC2=O)cc1 (stereo not given)	1.6	-5.4	0.3	-1.9	-3.8	4.2
N=c1n(CCN2CCCCC2)c2ccccc2n1CC(=O)c1ccc(Cl)c(Cl)c1	4.6	-1.2	.	4.6	-1.3	22.0*
COc1ccc(C(=O)CC(C(=O)O)c2ccc3c(c2)OCO3)cc1OC (stereo not given)	3.7	.	.	-3.1	.	6.5
Cc1ccc(-n2c(C)n[nH]c2=S)cc1	-3.6	94.8*	-7.1	0.1	-3.6	5.3
COc1ccc(-c2nc3ccccc3c(=O)n2Cc2ccccc2)cc1COc1ccc(NC(C)=O)cc1	.	.	.	4.2	.	.
COc1cccc(NC(=O)CSc2nc3c(c(=O)n2C)SC(C)C3)c1 (stereo not given)	4.2	98.6*	-3.9	3.3	4.6	3.2
NCCc1ccc(O)c(O)c1	0.9	98.7*	3.7	10.1	-11.9	-11.4
CCOC(=O)C1CCCN(S(=O)(=O)NC[C@H]2O[C@@H](n3cnc4c(N)ncnc43)[C@H](O)[C@@H]2O)C1 (stereo not given in full)	1.9	2.0	-20.9	-2.5	+	-3.9
CCOc1ccccc1NC(=O)COC(=O)c1ccc2ccccc2n1	-1.8	0.1	18.8	2.2	111.2*	-3.2
C[C@](N)(Cc1ccc(O)c(O)c1)C(=O)O	3.8	.	-5.0	15.3	.	-0.8
CN(C)CCCSc1nc2ccccc2s1	0.7	98.6*	.	14.3	3.1	-2.6
O=S(=O)(Nc1nc2ccccc2nc1-[n+]1ccccc1)c1ccc(Cl)cc1	-4.4	4.4	-0.7	-1.2	5.7	6.2
CCOC(=O)N1CCN(C(=O)CSCC(=O)Nc2nc(-c3ccc4c(c3)OCO4)cs2)CC1	.	99.0*	3.0	.	-6.3	-4.3
c1ccc2c(c1)-c1nc3ccccc3cc1C2N1CCOCC1 (stereo not given)	1.4	.	-1.6	-3.9	.	1.4
Cc1csc(NC(=O)CCCC(=O)O)c1-c1nc2ccccc2s1	2.4	7.2	15.1	9.0	1.7	3.4
CC(C)(C)c1cc(-c2n[nH]c(=S)n2-c2ccc(Cl)cc2)n[nH]1	5.3	93.4*	5.1	18.1	-3.9	-10.2
Cc1ccccc1C([O-])=Nc1ccc[n+](-c2nc3ccccc3nc2NS(=O)(=O)c2ccccc2)c1	.	89.0*	.	.	4.5	.
O=C(Nc1nnc2n1CCS2)c1ccc(Br)o1	-3.0	-1.6	-12.9	-2.5	4.9	-9.0
CCN(CC)C(=O)CC[C@@H]1CC[C@]2(CCCN(Cc3ccccc3)C2)O1	1.6	.	.	3.1	.	.
COC(=O)c1ccc(/C=C(\C#N)C(=O)NC(C)c2ccccc2)cc1 (stereo not given)	4.0	87.2*	21.7	0.2	4.0	11.0
SMILES	rCAG binder	ALR inh	Rtt109 HAT inh	PRMT1 FP inh	LANA-H2B inh	ABHD5 PLIN5 PPI
COc1cccc(CNc2ccc(F)c([N+](=O)[O-])c2)c1O	-0.9	98.2*	8.7	4.4	5.1	2.3
Cc1ccc2nc(/C(C#N)=C\c3cc(O)ccc3[N+](=O)[O-])[nH]c2c1	10.6	97.9*	-6.8	1.8	3.5	-2.7
COc1ccc(-c2nc(CS(=O)CC(=O)NCc3cccnc3)c(C)o2)cc1 (stereo not given)	4.0	99.4*	-5.1	15.7	3.8	-3.4
CN(C(=S)Nc1ccc(Oc2ccccc2)cc1)c1ccc(O)cc1	10.8	7.2	0.6	10.6	-0.5	-20.7
NNc1nc(C(F)(F)F)nc2ccccc12	3.0	5.3	5.0	-0.5	2.6	-1.8
COc1cc(O)c(C(CCN2CCOCC2)c2ccc(N(C)C)cc2)c(OC)c1 (stereo not given)	-6.7	98.7*	-0.1	-0.7	0.8	5.3
CN1CCN(CC(=O)N2CCn3c4c(c5cc(C6CCCCC6)ccc53)CCCC42)CC1 (stereo not given)	.	-6.0	-3.8	.	-0.5	23.3*
COc1ccc(NC2CCCN(C(=O)c3cc4ncccn4n3)C2)cc1 (stereo not given)	-1.2	99.7*	0.2	4.0	0.4	-0.9
Cc1ccc(C(NC(=O)C2CCN(CCOc3ccccc3)CC2)c2ccccn2)cc1 (stereo not given)	-0.3	.	.	0.7	.	-5.1
CCCCN1C(=O)C(CC(=O)NCc2ccco2)CC(C(=O)N(C(C)C)C(C)C)=C1C (stereo not given)	-2.7	.	.	1.0	.	-3.8
O=C(C[C@@H]1C[C@@H]2c3cc(NC(=O)c4ccc5c(c4)OCO5)ccc3O[C@@H]2[C@@H](CO)O1)NCc1cccnc1	7.1	.	.	5.3	.	.
CCN1C(=O)CC(n2c(C)nc3ccccc32)C1=O (stereo not given)	-0.3	-5.7	22.5	0.7	1.1	3.5
O=[N+]([O-])/C(C(Cl)=C(Cl)Cl)=C(/Sc1ccccc1)N1CCCCC1	-3.8	92.2*	6.9	5.3	-1.2	-1.0
CCOc1ccc(-n2c(COc3ccccc3)nnc2SCc2nc3ccccc3[nH]2)cc1	1.4	.	.	-3.1	.	.
CC1C=CC=CCCC=CC=CC=CC=CC(OC2O[C@H](C)[C@@H](O)[C@H](N)[C@@H]2O)CC(O)C(C(=O)O)C(O)CC(=O)CC(O)C(O)CCC(O)CC(O)CC(O)CC(=O)OC(C)C(C)C1O (stereo not given in full)	31.3	.	.	0.3	.	.
CCC[C@H]1[C@@H](NC(=O)c2cccc(C)c2)CC[C@@]23CCCN2C(=O)CCC[C@@H]13	.	.	.	2.1	.	.
Cc1c(C)c(C)c(C(=O)CCc2cccc(NC(=O)CCC(=O)O)c2)c(C)c1C	33.6	95.5*	7.5	-4.5	2.6	2.4
Cc1ccc(S(=O)(=O)Nc2ccc(N(C)C)cc2)cc1	2.1	98.9*	7.8	5.0	-0.7	5.4
CC(C)(C)NC(=O)CN(C(=O)CCN1CCCc2ccccc21)C(C)(C)C	-8.5	94.5*	4.4	-0.1	0.6	-6.7
Cc1ccc(NC2=C(Cl)C(=O)OC2NC(=O)c2ccccc2)cc1 (stereo not given)	-2.7	3.8	-2.3	-0.9	-4.3	-6.1
CN(C(=S)Nc1ccc(SC(F)F)cc1)c1ccc(O)cc1	14.3	81.1*	-10.7	29.7*	-2.3	-4.8
